# In the library only some 7.4% were active in any assay of this set; here they are far more common.
# ELG1 genotoxic – inducers of genotoxicity in HEK293T ELG1-luciferase cells | hit rate 1.3% among 330,000 | HEK293T ELG1-luciferase reporter, luminescence, 16 h | Potency, µM (highest dose often 46 µM), for inactives: top-dose activity change, positive = activation, actives largely listed as activators | AID 504466; note: % of control where 0% means no effect; nearly all actives have a fitted effect of over 60% in size
#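 Genotoxic stress is detected as increased luminescence from luciferase-tagged ELG1 in HEK293T cells, measured with ONE-Glo after a 16 hr treatment at 37 °C.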
# SMN2 splice up – SMN2 splice variant enhancement; HEK293 SMN2-luciferase splicing reporter, luminescence, 30-36 h; Potency, µM (titrated, usually from 46.1 µM), for inactives: top-dose activity change, positive = activation, hits mostly activators; hit rate 2.8% among 210,000; AID 1458; note: % of control where 0% means no effect; nearly all actives have a fitted effect of over 55% in size
#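 HEK293 cells carry an SMN2 […]–luciferase reporter in which exon 7 inclusion puts luciferase in frame. Cells were plated 10-12 h before compound addition, then incubated 30-36 h at 37C. ONE-Glo luminescence was read; sodium butyrate at 4.5 mM final served as control.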
# FLuc counter – firefly luciferase modulation, counter-screen for miR-21 project | purified FLuc, Km substrates, luminescence inhibition | Potency, µM (titrated, usually from 57.5 µM), for inactives: at the highest dose activity change, negative = inhibition, usual class: inhibitors | hit rate 6.9% among 360,000 | AID 588342;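 note: plate controls were vehicle for no effect and reference inhibitor for full effect; nearly all actives have a fitted effect of over 55% in size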
# Target sequence (P08659 whole entry, looked up): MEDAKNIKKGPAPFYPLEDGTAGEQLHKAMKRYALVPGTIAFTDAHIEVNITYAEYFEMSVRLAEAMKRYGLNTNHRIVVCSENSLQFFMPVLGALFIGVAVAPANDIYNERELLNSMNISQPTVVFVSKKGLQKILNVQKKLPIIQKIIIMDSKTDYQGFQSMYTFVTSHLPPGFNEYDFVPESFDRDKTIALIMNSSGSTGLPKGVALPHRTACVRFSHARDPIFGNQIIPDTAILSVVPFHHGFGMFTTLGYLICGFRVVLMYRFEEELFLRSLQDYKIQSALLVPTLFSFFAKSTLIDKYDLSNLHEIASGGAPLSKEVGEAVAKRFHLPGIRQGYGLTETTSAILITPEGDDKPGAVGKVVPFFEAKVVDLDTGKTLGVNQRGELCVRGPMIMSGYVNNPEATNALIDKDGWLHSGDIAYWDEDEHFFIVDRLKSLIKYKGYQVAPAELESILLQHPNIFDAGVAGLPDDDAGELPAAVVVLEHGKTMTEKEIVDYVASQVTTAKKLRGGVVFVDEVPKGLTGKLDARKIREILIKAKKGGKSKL
#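 Biochemical qHTS of compounds, final roughly 60 µM downward over six points, against 10 nM purified firefly luciferase using Km concentrations of substrates (10 uM D-luciferin, 10 uM ATP) in Tris acetate pH 7.5 buffer; luminescence output.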
# Rab9 promoter act – activators of Rab9 promoter | AID 485297 | Potency, µM (doses to about 9.22 µM), inactives show top-dose activation, negative = inhibition, actives largely listed as activators | hit rate 2.8% among 320,000 | Huh7 Rab9 promoter-luciferase reporter, luminescence, 24 h; note: % of control where 0% means no effect; nearly all actives have a fitted effect of over 60% in size
#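 Steps: seed 1500 Huh7 Rab9-luc cells per well, rest 2 h at 37 °C; add compound in DMSO; incubate 24 h; add luciferase reagent, 10 min ambient; read luminescence.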
# NPC1 promoter act – NPC1 promoter activation. AID 485313. Potency, µM (doses to about 9.22 µM), for the others: top-dose activation, usual class: activators. hit rate 2.4% among 320,000. Huh7 NPC1 promoter luciferase reporter, 24 h; note: % of control where 0% means no effect; nearly all actives have a fitted effect of over 60% in size
#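 Huh7 reporter cells (NPC1 promoter driving luciferase) are dosed with compound for 24 h at 37 °C, 5% CO2; luciferase detection reagent is then added and luminescence measured after 10 min at ambient temperature.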
# * marks the source's active call; other numbers are inactive results; ? = inconclusive; · = no result given; [ ] = remark or other dose. Calls come from the whole dose curve; as a rule, active = well fitted curve in the direction sought with a large enough effect; inconclusive = small, poorly fitted or top-dose-only effect, or another doubt; inactive = no such curve, though single readings can be large; an effect the other way counts as inactive or inconclusive. Potency is the fitted concentration of half-maximal effect.
SMILES,ELG1 genotoxic,SMN2 splice up,FLuc counter,Rab9 promoter act,NPC1 promoter act
O=C(NCC(c1cccnc1)N1CCc2ccccc2C1)C(=O)Nc1ccccc1 (stereo not drawn),·,·,-12.9%,·,·
COC(=O)c1ccccc1NC(=O)Nc1cc(C(C)(C)C)on1,16.4µM*,·,-8.8%,0.891µM*,2µM*
Cc1ccc(NC(=O)c2ccccc2)s1,?,2µM*,2.69µM*,0.631µM*,0.708µM*
CC(=O)Oc1cccc(/C=C2\C=C(c3ccc(C)cc3)OC2=O)c1,-4.2%,-3.0%,2.69µM*,-0.9%,-2.2%
CC(C)(C)n1ncc2c(=O)n(CC(=O)Nc3ccc(Cl)cc3)cnc21,-1.3%,-14.3%,1.4%,2.1%,0.9%
CCOC1=NN(c2ccc(Cl)cc2)C(=O)/C1=C\N(C)C,0.9%,-20.7%,-4.4%,-1.8%,5.4%
COc1ccccc1C(=O)COC(=O)c1ccc(Cl)nc1,-3.4%,·,?,-3.6%,4.3%
O=C(NCCc1cccs1)c1ccc(Cn2c(SCc3cccc(F)c3)nc3cccnc32)cc1,·,3.0%,-0.7%,·,·
CC(Oc1ccc2ccc(=O)oc2c1)C(=O)NCCN1CCOCC1 (stereo not drawn),3.4%,·,4.4%,-0.9%,-0.3%
N/C(=N\OC(=O)Cc1ccccc1[N+](=O)[O-])c1ccccn1,?,-16.5%,?,-10.2%[1.84 µM],7.0%
CC(C)C(=O)Nc1cccc(NC(=O)c2cc3ccccc3o2)c1,?,17.8µM*,6.01µM*,?,?
COc1ccc(C(=O)NC(=S)Nc2cccnc2)cc1Cl,-4.0%,·,-2.1%,5.5%,-2.2%
Cc1nc2ccc(NC(=O)Cc3ccc(Br)cc3)cc2s1,2.7%,·,-17.2%,1.5%,-4.5%
O=C(O)c1ccc(CSc2nc3ccccc3o2)cc1,4.6%,-9.8%,19µM*,0.2%,-1.2%
Cc1cc(/C=C2\SC(=O)N(C)C2=O)c(C)n1-c1ccc(O)cc1,0.651µM*,·,0.477µM*,0.199µM*,0.447µM*
CCC(C)NC(=O)c1ccc2nc(CCc3ccccc3)oc2c1 (stereo not drawn),·,·,-9.3%,·,·
COc1cc(Cl)c(NS(=O)(=O)c2ccc3c(c2)CC(C)N3C(=O)C2CCC2)c(OC)c1 (stereo not drawn),·,·,-3.3%,·,·
CCCn1c(-c2ccc(F)cc2)nc2c(N3CCN(CCn4ccnc4)CC3)nc(C)nc21,·,-10.6%,·,·,·
O=Cc1c(OCc2ccccc2)ccc2ccccc12,?,14.1µM*,12µM*,?,?
Cc1cc(Br)ccc1NC(=O)CN1C(=O)C2CC=CCC2C1=O (stereo not drawn),0.8%,·,0.8%,-2.8%,-1.5%
COc1cccc(/C=N/n2cnc3cc(C)c(C)cc32)c1OC,16.1%,·,12µM*,20.4%,?
COc1cc(Cl)c(C)cc1NC(=O)COc1ccc(C)nc1[N+](=O)[O-],10.4%,·,-20.3%,3.98µM*,?
CCOC(=O)N1CCN(C(=O)CSc2ccc(-c3ccc(OC)c(OC)c3)nn2)CC1,-13.7%,2.1%,16.9µM*,5.5%,1.5%
O=c1oc2ccccc2cc1-c1nc2ccccc2o1,?,?,3.01µM*,2.82µM*,3.55µM*
O=C(COC(=O)c1cccnc1SCC(=O)NCc1ccccc1)NCc1ccccc1,4.2%,25.1%,2.69µM*,11.4%,0.7%
SMILES,ELG1 genotoxic,SMN2 splice up,FLuc counter,Rab9 promoter act,NPC1 promoter act
COc1ccc(-c2noc(CCC(=O)N3CCN(c4ccc(F)cc4)CC3)n2)cc1,-3.1%,·,·,·,·
Cc1ccc(C)c(CN2C(=O)c3ccccc3S(=O)(=O)c3ccc(C(=O)NCCC4=CCCCC4)cc32)c1,·,7.2%,-1.5%,·,·
CCNc1nc(NCC)nc(N/N=C/c2ccc(N(C)C)cc2)n1,-1.3%,4.2%,?,-3.0%,2.1%
Fc1ccc(-n2ncc3c(Nc4ccc(Oc5ccc(Cl)cc5)cc4)ncnc32)cc1,·,·,0.6%,·,·
Cc1ccc2nc(-c3ccc(NC(=O)COC(=O)c4ccco4)cc3)sc2c1,2.91µM*,2.24µM*,10.7µM*,0.316µM*,0.447µM*
CCOC(=O)C1=C(O)c2ccccc2C(=O)/C1=C\c1ccc(C)cc1,6.8%,-34.0%,6.75µM*,13.7%,0.5%
Cc1ccc(SCCC(=O)N2CCCC2)cc1,14.6µM*,-11.7%,-13.6%,25.0%,24.8%
CC(C)CN(C(=O)COC(=O)CSc1ccc([N+](=O)[O-])cc1)C1CCS(=O)(=O)C1 (stereo not drawn),1.8%,·,-2.9%,-3.7%,-2.6%
COc1ccccc1-c1nnc2n(CCc3ccccc3)c(=O)c3ccccc3n12,·,·,-7.0%,·,·
O=C(Cc1ccc(Cl)cc1)Nc1ccc(NC(=O)c2ccccc2)cc1,6.8%,0.6%[1.84 µM],2.6%,3.4%,-0.7%
C/C(CC(=O)Nc1ccc([N+](=O)[O-])cc1)=N\NC(=O)c1ccccc1O,-0.9%,·,12µM*,-2.1%,2.5%
Cc1cccn2c(=O)nc(SCC(=O)N3CCN(c4ccccc4)CC3)nc12,-14.6%,·,0.7%,-3.1%,4.7%
COc1ccc(C(=O)Nc2scc(-c3ccc(Cl)cc3Cl)c2C(N)=O)cc1,-0.8%,-8.9%,4.78µM*,3.16µM*,2.82µM*
CC1CCCCC12NC(=O)N(CC(=O)OCc1cccc(F)c1)C2=O (stereo not drawn),0.6%,·,2.0%,-6.8%,-0.6%
N#C/C(=N\Nc1ccc(Cl)cc1)C(=N)N1CCCCCC1,1.83µM*,3.55µM*,0.953µM*,0.316µM*,0.398µM*
COc1ccc(C)cc1N(C(=O)c1snc(C(N)=O)c1N)C(C(=O)NC1CCCC1)c1ccc(F)cc1 (stereo not drawn),-8.3%,·,1.0%,-4.3%,-1.6%
COc1ccccc1N1CCN(C(=O)c2c(C)oc3ncn(C)c(=O)c23)CC1,·,·,-0.1%,·,·
Cc1cn(CCC(=O)Nc2ccc(N3CCOCC3)cc2)c2ccccc12,?,·,13.5µM*,?,?
O=[N+]([O-])c1ccc2c(c1)nc1n2CCN(C2CCCCC2)C1,?,14.1µM*,15.1µM*,2.51µM*,?
COc1ccc(-c2cc3c(nn2)-c2ccccc2C3=O)cc1,-7.7%,1.12µM*,0.169µM*,0.1µM*,?
COC(=O)c1c(C)[nH]c(C(=O)OCc2ccc(F)cc2)c1C,?,·,9.53µM*,3.98µM*,3.55µM*
COc1ccc(-c2cc(C(=O)NCc3cccs3)no2)cc1,?,·,?,4.47µM*,2.51µM*
COc1ccc(NC(=O)Cn2c(=O)n(Cc3ccco3)c(=O)c3cc(OC)c(OC)cc32)cc1,·,-15.3%,1.5%,·,·
O=C(CCc1nnc2ccc(N3CCC4(CC3)OCCO4)nn12)Nc1ccc(F)cc1,3.5%[9.26 µM],·,-1.6%,2.5%,-2.6%
O=C1NC(=S)S/C1=C\c1ccc2ccccc2c1,12.0%,·,9.53µM*,?,29.9%
O=C(COC(=O)c1ccccc1F)c1ccc(-n2nncc2-c2ccco2)cc1,2.4%,-0.4%,12µM*,-3.9%,6.6%
Cc1ccc(CNCC(=O)Nc2cccc(S(=O)(=O)NC3=NCCCCC3)c2)cc1,-3.3%,-21.0%,-1.1%,0.1%,-1.5%
O=[N+]([O-])c1cccc(-c2noc(COc3ccccc3)n2)c1,11.0%,-12.0%,?,-7.7%,-0.8%

# Assay outcomes (PubChem BioAssay)
